Measured values as given in article PMC8384837, “Expanding the binding specificity for RNA recognition by a PUF domain”.
Changes are numbered by the printed parent chain.

Experiments:
Assay in all cases: yeast three-hybrid, YBZ-1, SC-Leu-His + 0.5 mM 3-AT, 4 days
Conditions in all cases: tags: N-Gal4 AD-HA kept; label: inside an RPR1-promoter hybrid RNA with tandem MS2 sites; ssRNA
PUM1 PUF domain R6-CYV = target: T1, PUM1 PUF domain R6-CYV (Homo sapiens, UniProt Q14671 828-1176, N1043C;Q1047V)
T1 sequence: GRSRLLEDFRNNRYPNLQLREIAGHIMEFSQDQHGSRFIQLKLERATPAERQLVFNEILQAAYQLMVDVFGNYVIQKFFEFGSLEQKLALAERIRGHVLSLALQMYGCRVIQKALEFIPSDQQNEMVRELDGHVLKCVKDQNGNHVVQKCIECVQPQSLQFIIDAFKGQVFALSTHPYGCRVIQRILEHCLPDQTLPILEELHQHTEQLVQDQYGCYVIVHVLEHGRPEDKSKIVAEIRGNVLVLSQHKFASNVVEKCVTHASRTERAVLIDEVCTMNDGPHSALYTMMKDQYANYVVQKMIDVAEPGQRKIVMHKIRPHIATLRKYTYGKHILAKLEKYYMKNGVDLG
Procedure, shortened: (§1)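 Repeat regions from input (SC-Leu) and selection (SC-Leu-His + 0.5 mM 3-AT) plates were PCR-amplified and Illumina-sequenced after four days of growth. The cells were strain YBZ-1 with a LexA–MS2 coat fusion and a HIS3 reporter, co-expressing Pumilio-1 PUF domain libraries and matching RNA elements from a centromeric plasmid. The interaction score is the log change in variant frequency from input to selection, taken in log2 with a pseudocount of 1 for absent variants.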

PUM1 PUF domain R4-SNL = PUM1 PUF domain R4-SNL (Homo sapiens, UniProt Q14671 828-1176, N971S;H972N;Q975L)
Procedure, shortened: as §1

PUM1 PUF domain R3-VYF = PUM1 PUF domain R3-VYF (Homo sapiens, UniProt Q14671 828-1176, C935V;R936Y;Q939F)
Procedure, shortened: as §1

PUM1 PUF domain R6-GHS = target: T2, PUM1 PUF domain R6-GHS (Homo sapiens, UniProt Q14671 828-1176, N1043G;Y1044H;Q1047S)
T2 sequence: T1 sequence with C216G, Y217H, V220S
Procedure, shortened: as §1

PUM1 PUF domain R3-ARA = PUM1 PUF domain R3-ARA (Homo sapiens, UniProt Q14671 828-1176, C935A;Q939A)
Procedure, shortened: as §1

PUM1 PUF domain R1-NWS = PUM1 PUF domain R1-NWS (Homo sapiens, UniProt Q14671 828-1176, S863N;R864W;Q867S)
Procedure, shortened: as §1

PUM1 PUF domain R1-QVK = PUM1 PUF domain R1-QVK (Homo sapiens, UniProt Q14671 828-1176, S863Q;R864V;Q867K)
Procedure, shortened: as §1

PUM1 PUF domain R5-KAS = PUM1 PUF domain R5-KAS (Homo sapiens, UniProt Q14671 828-1176, C1007K;R1008A;Q1011S)
Procedure, shortened: as §1

How did the binding signal (PUM1 PUF domain R6-CYV) turn out when “GGCUAGAACUAGUGGAUCCCCCGGCGCCCGGCGGCUCGAGCCCGGGUAAGUGUAAAUAGUCUGCAUGCCGCCGGGCGCCAUGCCUGCAGGUCGACUCUAGAAAACAUG” was run?
Its binding signal is 0.52 log2 enrichment (interaction score).

And the binding signal (PUM1 PUF domain R4-SNL)?
The binding signal was 2.52 log2 enrichment (interaction score).

And the binding signal (PUM1 PUF domain R3-VYF)?
Its binding signal is 5.15 log2 enrichment (interaction score).

And the binding signal (PUM1 PUF domain R6-GHS)?
The binding signal was 0.45 log2 enrichment (interaction score).

And the binding signal (PUM1 PUF domain R3-ARA)?
The binding signal was 3.97 log2 enrichment (interaction score).

For “GGCUAGAACUAGUGGAUCCCCCGGCGCCCGGCGGCUCGAGCCCGGGUAAGUGUAAAUUGUCUGCAUGCCGCCGGGCGCCAUGCCUGCAGGUCGACUCUAGAAAACAUG”, which binding signal (PUM1 PUF domain R1-NWS) is on record?
Its binding signal is 5.3 log2 enrichment (interaction score).

And the binding signal (PUM1 PUF domain R1-QVK)?
The binding signal was 0.46 log2 enrichment (interaction score).

With “GGCUAGAACUAGUGGAUCCCCCGGCGCCCGGCGGCUCGAGCCCGGGUAAGUGUCAAUAGUCUGCAUGCCGCCGGGCGCCAUGCCUGCAGGUCGACUCUAGAAAACAUG” as the sequence, how does the binding signal (PUM1 PUF domain R5-KAS) read?
Its binding signal is 3.47 log2 enrichment (interaction score).
